The target of one assay is JDP2. The experiment in a line: pooled miR-30 sensor sort-seq; sequence = guide strand. To be noted: shRNA.
TATCTGTTCATAACAAACAAAC gave a sensor-assay potency score (higher = more potent) of -1.71. TTTCATTCTGAGTTCCATCCTC: the sensor-assay potency score (higher = more potent) came out at 0.428. TAAACATTCGGTGAGTATGTGC returned a sensor-assay potency score (higher = more potent) of -0.401. The sequence TTAGGAGTTACACACAACGGCC showed a sensor-assay potency score (higher = more potent) of -1.56. Take TATACTGTATCACATCGAGTGA: the sensor-assay potency score (higher = more potent) was -0.648.

In turn, TACTGTATCACATCGAGTGATT displayed a sensor-assay potency score (higher = more potent) of -0.618. On the same count and under the same terms, with TAGCTCACTTTTCACGGGCTGG the figure was -0.699.

Sequence TTTATACTGTATCACATCGAGT had a sensor-assay potency score (higher = more potent) of -0.987. In turn, ATAACAAACAAACCATAGCATA registered a sensor-assay potency score (higher = more potent) of -1.75.

Take TTTCCTTCGCTCCTCTTCCTCA: the sensor-assay potency score (higher = more potent) is -0.612. On to TCTTCTTGTTCCGGCATCGGGC, for which the sensor-assay potency score (higher = more potent) was -0.866.

On to TTTGGTTGCAACTCATGGCTTT, for which the sensor-assay potency score (higher = more potent) came out at 0.0923.

Another assay concerns the target JMJD1C. The assay is described as above. The following applies: shRNA.
For TTTATCTCTAGAACTCTTCCTT, the sensor-assay potency score (higher = more potent) stood at 0.72. TTCAATTTTAAAACAACTGTTT came in with a sensor-assay potency score (higher = more potent) of -0.691. Regarding TATCTCTAGAACTCTTCCTTTC, the sensor-assay potency score (higher = more potent) was -0.557. For ATCTATTCTAACTACTCCGTTT, the sensor-assay potency score (higher = more potent) is -1.09.

ATTGACAGAACTTATCACCTAT showed a sensor-assay potency score (higher = more potent) of 0.441. Same read-out and setting: then TAGTCTTGAAGTCTTCTCCTGA, with 0.704; and TTAACTTGTTATCTGTGCCTAC, with 0.548; and TTTACATTTATCTTGGAGGTTT, with -0.435. Same read-out and setting: then TATCTTGTCAACATCTTTCCCA, with 0.56.

The next assay deals with JMJD8. The assay is described as above. To be noted: shRNA.
Take TTGAGCGTAGCATGCCACCAGC: the sensor-assay potency score (higher = more potent) is -0.983. TTTGTGGTAGGAGTAGGTGTTG gave a sensor-assay potency score (higher = more potent) of -1.04.

On to TATACATAGTTTATGTTCCTGG, for which the sensor-assay potency score (higher = more potent) was -0.256. The same measure, in the same setting: with TATCTGTGTAATAAAATCCGTG the figure was -0.911. The same measure, in the same setting: then TAGATCACTTCTGAGTACCCGG, with -0.223; and TTGTGGTAGGAGTAGGTGTTGG, with -1.22; and TACTGCTGCACGAACTCCGCGT, with -0.255. As for TTATTGACGCATTCATCTCTGA, the sensor-assay potency score (higher = more potent) is -0.0992.

The sequence TAGGAGTAGGTGTTGGCGGTGC returned a sensor-assay potency score (higher = more potent) of 0.392. For TACGACCGTAGATCACTTCTGA, the sensor-assay potency score (higher = more potent) was found to be 0.324.

In turn, TAGCATGCCACCAGCGGTCGGG gave a sensor-assay potency score (higher = more potent) of -0.51. TACAGCACCTCACCAGCCCGGA showed a sensor-assay potency score (higher = more potent) of -0.942.

In the next assay the target is JOSD1. The assay is described as above. The following applies: shRNA.
Turning to TTGTGAGGTGTCACCATGGTGT, the sensor-assay potency score (higher = more potent) is -0.922. TTTCCCAGCATGCTCTTCTTGT: the sensor-assay potency score (higher = more potent) is -0.498.

As to TTCCTGAGCTCGCTCTCGCCTC, the sensor-assay potency score (higher = more potent) was -1.09. On to TGATGTTTTAGAAACTTCCTGA, for which the sensor-assay potency score (higher = more potent) stood at 0.299. In turn, TTGAGTTTGGAGTCGAGGTTGT gave a sensor-assay potency score (higher = more potent) of 0.206.

For the origin of these results see the OligoGym collection.
Also: reference of the scale not given here.
